Counter-ions that a name gives are not always drawn. ± gives the standard deviation of the averaged measurements.
Tests used:
[1] = system: Saccharomyces cerevisiae BY4741 SeMeCo community; test: mean cell size (pixel area) (pixels); higher = larger cells; details: 10 µM; 24 h; SM minimal medium
Summary of the method: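 Mean cell pixel area per well was measured in a four-plasmid fluorescent community of Saccharomyces cerevisiae BY4741, where every plasmid complements one auxotrophy and carries a fluorescent marker. Cells from an overnight preculture at OD600 = 1.0 were diluted to OD600 = 0.3 and dispensed at 70 µl into 384-well plates acoustically predosed with drug to a final 10 µM in SM medium. Incubation lasted 24 h, followed by paraformaldehyde fixation, automated confocal imaging and analysis in Harmony. Reported figures are averaged over 3 replicates. Same SeMeCo high-content imaging drug screen: Selleck FDA-approved drugs at 10 µM, 24 h in SM medium, 384-well plates, 3 replicates.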

[2] = system: Saccharomyces cerevisiae BY4741 SeMeCo community; test: z-score of subpopulation abundance vs DMSO median, subpopulation auxotrophic for M; higher = larger share of this subpopulation than in DMSO controls; details: 10 µM; 24 h; SM minimal medium; subpopulation (auxotrophy): M
Summary of the method: (§1)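 Automated confocal microscopy of paraformaldehyde-fixed cells was used to follow a Saccharomyces cerevisiae BY4741 community carrying four plasmids, each restoring one auxotrophy and encoding a distinct fluorescent protein. The community was pre-grown overnight to OD600 1.0, diluted to 0.3, and added at 70 µl to 384-well plates acoustically predosed with library drugs (10 µM final) for 24 h of growth in minimal SM medium. Single-auxotroph fluorescent strains set thresholds and autofluorescence correction, and each subpopulation's abundance was scored as a z-score against the vehicle-well median.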

[3] = system: Saccharomyces cerevisiae BY4741 SeMeCo community; test: z-score of subpopulation abundance vs DMSO median, subpopulation auxotrophic for L; higher = larger share of this subpopulation than in DMSO controls; details: 10 µM; 24 h; SM minimal medium; subpopulation (auxotrophy): L
Summary of the method: as §1

[4] = system: Saccharomyces cerevisiae BY4741 SeMeCo community; test: z-score of subpopulation abundance vs DMSO median, subpopulation auxotrophic for U; higher = larger share of this subpopulation than in DMSO controls; details: 10 µM; 24 h; SM minimal medium; subpopulation (auxotrophy): U
Summary of the method: as §1

[5] = system: Saccharomyces cerevisiae BY4741 SeMeCo community; test: z-score of subpopulation abundance vs DMSO median, subpopulation auxotrophic for H; higher = larger share of this subpopulation than in DMSO controls; details: 10 µM; 24 h; SM minimal medium; subpopulation (auxotrophy): H
Summary of the method: as §1

[6] = system: Saccharomyces cerevisiae BY4741 SeMeCo community; test: z-score of subpopulation abundance vs DMSO median, subpopulation auxotrophic for LU; higher = larger share of this subpopulation than in DMSO controls; details: 10 µM; 24 h; SM minimal medium; subpopulation (auxotrophy): LU
Summary of the method: as §1

[7] = system: Saccharomyces cerevisiae BY4741 SeMeCo community; test: z-score of subpopulation abundance vs DMSO median, subpopulation auxotrophic for LM; higher = larger share of this subpopulation than in DMSO controls; details: 10 µM; 24 h; SM minimal medium; subpopulation (auxotrophy): LM
Summary of the method: as §1

[8] = system: Saccharomyces cerevisiae BY4741 SeMeCo community; test: z-score of subpopulation abundance vs DMSO median, subpopulation auxotrophic for HM; higher = larger share of this subpopulation than in DMSO controls; details: 10 µM; 24 h; SM minimal medium; subpopulation (auxotrophy): HM
Summary of the method: as §1

[9] = system: Saccharomyces cerevisiae BY4741 SeMeCo community; test: z-score of subpopulation abundance vs DMSO median, subpopulation auxotrophic for HU; higher = larger share of this subpopulation than in DMSO controls; details: 10 µM; 24 h; SM minimal medium; subpopulation (auxotrophy): HU
Summary of the method: as §1

[10] = system: Saccharomyces cerevisiae BY4741 SeMeCo community; test: z-score of subpopulation abundance vs DMSO median, subpopulation auxotrophic for UM; higher = larger share of this subpopulation than in DMSO controls; details: 10 µM; 24 h; SM minimal medium; subpopulation (auxotrophy): UM
Summary of the method: as §1

[11] = system: Saccharomyces cerevisiae BY4741 SeMeCo community; test: z-score of subpopulation abundance vs DMSO median, subpopulation auxotrophic for HL; higher = larger share of this subpopulation than in DMSO controls; details: 10 µM; 24 h; SM minimal medium; subpopulation (auxotrophy): HL
Summary of the method: as §1

[12] = system: Saccharomyces cerevisiae BY4741 SeMeCo community; test: z-score of subpopulation abundance vs DMSO median, subpopulation auxotrophic for HLU; higher = larger share of this subpopulation than in DMSO controls; details: 10 µM; 24 h; SM minimal medium; subpopulation (auxotrophy): HLU
Summary of the method: as §1

[13] = system: Saccharomyces cerevisiae BY4741 SeMeCo community; test: z-score of subpopulation abundance vs DMSO median, subpopulation auxotrophic for HLM; higher = larger share of this subpopulation than in DMSO controls; details: 10 µM; 24 h; SM minimal medium; subpopulation (auxotrophy): HLM
Summary of the method: as §1

[14] = system: Saccharomyces cerevisiae BY4741 SeMeCo community; test: z-score of subpopulation abundance vs DMSO median, subpopulation auxotrophic for HUM; higher = larger share of this subpopulation than in DMSO controls; details: 10 µM; 24 h; SM minimal medium; subpopulation (auxotrophy): HUM
Summary of the method: as §1

[15] = system: Saccharomyces cerevisiae BY4741 SeMeCo community; test: z-score of subpopulation abundance vs DMSO median, subpopulation auxotrophic for HLUM; higher = larger share of this subpopulation than in DMSO controls; details: 10 µM; 24 h; SM minimal medium; subpopulation (auxotrophy): HLUM
Summary of the method: as §1

[16] = system: Saccharomyces cerevisiae BY4741 SeMeCo community; test: z-score of prototroph abundance vs DMSO median; higher = larger share of this subpopulation than in DMSO controls; details: 10 µM; 24 h; SM minimal medium; subpopulation (auxotrophy): Prototroph
Summary of the method: as §1

[17] = system: Saccharomyces cerevisiae BY4741 SeMeCo community; test: z-score of subpopulation abundance vs DMSO median, subpopulation auxotrophic for LUM; higher = larger share of this subpopulation than in DMSO controls; details: 10 µM; 24 h; SM minimal medium; subpopulation (auxotrophy): LUM
Summary of the method: as §1

| Structure (SMILES) | mean cell size [1] | z-score of subpopulation abundance [2] | z-score of subpopulation abundance [3] | z-score of subpopulation abundance [4] | z-score of subpopulation abundance [5] | z-score of subpopulation abundance [6] | z-score of subpopulation abundance [7] | z-score of subpopulation abundance [8] | z-score of subpopulation abundance [9] | z-score of subpopulation abundance [10] | z-score of subpopulation abundance [11] | z-score of subpopulation abundance [12] | z-score of subpopulation abundance [13] | z-score of subpopulation abundance [14] | z-score of subpopulation abundance [15] | z-score of prototroph abundance [16] | z-score of subpopulation abundance [17] |
| --- | --- | --- | --- | --- | --- | --- | --- | --- | --- | --- | --- | --- | --- | --- | --- | --- | --- |
| COc1ccc(NS(=O)(=O)c2ccc(N)cc2)nn1 [Sulfamethoxypyridazine] | 12.2 ± 0.35 | -0.66 | -0.07 | 0.12 | -0.64 | -0.73 | -0.89 | -0.15 | -0.08 | 0.13 | -1.05 | -0.41 | -1.06 | -0.17 | -0.55 |  |  |
| CN[C@H](CC(C)C)C(=O)N[C@H]1C(=O)N[C@@H](CC(N)=O)C(=O)N[C@H]2C(=O)N[C@H]3C(=O)N[C@H](C(=O)N[C@H](C(=O)O)c4cc(O)cc(O)c4-c4cc3ccc4O)[C@H](O)c3ccc(c(Cl)c3)Oc3cc2cc(c3O[C@@H]2O[C@H](CO)[C@@H](O)[C@H](O)[C@H]2O[C@H]2C[C@](C)(N)[C@H](O)[C@H](C)O2)Oc2ccc(cc2Cl)[C@H]1O [Vancomycin] | 12.3 ± 0.13 | -0.82 | -0.12 | -0.09 | -0.2 | 0.08 | -0.43 | -0.74 | -0.91 |  | -0.12 | -0.21 | -0.2 | -0.71 | -0.03 | 0.81 | -0.78 |
| CC/C=C(\C(=O)N[C@@H]1C(=O)N2C(C(=O)OCOC(=O)C(C)(C)C)=C(COC(N)=O)CS[C@H]12)c1csc(N)n1 [Cefcapene Pivoxil Hydrochloride] | 12.3 ± 0.31 | 0.11 | 0.38 | 0.38 | 1.15 | 0.9 | 0.55 | 1.27 | 1 | 0.67 |  | -0.22 | 0.64 | 1.18 | 0.1 | -1.27 |  |
| CC[C@@H]1C(=O)OC[C@@H]1Cc1cncn1C [Pilocarpine HCl] | 12.7 ± 0.26 | 0.65 | 0.16 | -0.55 | 0.8 | -0.22 | 0.75 | 0.01 | -0.93 | -0.51 | -0.15 | -0.93 | -0.18 | -1.4 | -0.1 |  | -0.76 |
| COc1ncnc(NS(=O)(=O)c2ccc(N)cc2)c1OC [Sulfadoxine] | 12.47 ± 0.085 | -0.15 | -0.42 | 1.05 | -0.14 | 0.85 | -0.89 | -0.26 | 0.53 | 0.98 |  | 0.31 | 0.02 | 1.04 | 0.32 | -0.71 |  |
| O=c1ccc2ccc(OCCCCN3CCN(c4cccc5sccc45)CC3)cc2[nH]1 [Brexpiprazole] | 12.35 ± 0.092 | 0.05 | 0.33 | 0.84 | 0.96 | 0.27 | 0.35 | 0.35 | 1.54 | 1.41 | -0.02 | -0.45 | -0.13 | 0.25 | -0.98 | -0.62 |  |
| COc1cccc2c1C(=O)c1c(O)c3c(c(O)c1C2=O)C[C@@](O)(C(=O)CO)C[C@@H]3O[C@H]1C[C@H](N)[C@@H](O)[C@H](C)O1 [Epirubicin HCl] | 12.6 ± 0.2 | -4.59 | 1.16 | 1.23 | 1.56 | 2.53 | -0.38 | -3.22 | 3.44 | -0.97 | 2.24 | 2.87 | 0.2 | 0.3 | 4.48 | -0.14 |  |

Reference: the supplement of paper PMC8975748
